± gives the standard deviation.
Experiments:
Settings in all cases: modulator concentration 10 µM
[1] = tested on: RAW-Dual (murine macrophage reporter line); assay: NF-kB reporter (SEAP) activity fold change vs agonist alone; higher = enhanced NF-kB activity
How it was run: (§1)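 RAW-Dual murine macrophage reporter cells were plated at 50 000 per well in 384-well plates, pin-transferred compound to 10 μM final, and pre-incubated for 1 hour at 37 °C before a PRR agonist was added and the cells incubated overnight. NF-κB activity was read from supernatant SEAP with QUANTI-Blue at 620 nm absorbance, and IRF activity from Lucia luciferase with QUANTI-Luc by luminescence. Each signal was expressed as fold change by dividing by the mean agonist-only control on the same plate. Two replicate plates were averaged, with errors obtained by propagation.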

[2] = tested on: RAW-Dual (murine macrophage reporter line); assay: IRF reporter (Lucia luciferase) activity fold change vs agonist alone; higher = enhanced IRF activity
How it was run: as §1

[3] = tested on: RAW-Dual (murine macrophage reporter line); assay: viability score (confluency relative to resting cells, overnight) (fraction); higher = more viable, active = viable (0.7 or more)
How it was run: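 A compound met the cutoff when both of two confluency masks exceeded 70% of resting cells. Those masks were made with IncuCyte software from IncuCyte images of RAW-Dual macrophages treated overnight at 10 μM final. This is the basis of the viability score, which is confluency relative to resting cells.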

[4] = agonist: CpG ODN 1826 0.5 ug/mL

Structure (SMILES) | NF-kB reporter [1, 4] | NF-kB reporter ([1]; agonist: LPS 0.1 ug/mL) | NF-kB reporter ([1]; agonist: MPLA […]) | IRF reporter ([2]; agonist: 3'3'-cGAMP 10 ug/mL) | IRF reporter ([2]; agonist: LPS 0.1 ug/mL) | IRF reporter ([2]; agonist: MPLA […]) | viability score [3]
COc1cc(Cl)c(C)cc1NC(=O)c1ccccc1Cl | 0.906 ± 0.26 | 1.11 ± 0.062 | 1.4 ± 0.22 | 0.914 ± 0.042 | 0.991 ± 0.15 | 1.1 ± 0.12 | 0.981 (active)
O=C(O)CCCCCN1C(=O)C(=Cc2cn(-c3ccccc3)nc2-c2cccs2)SC1=S | 1.02 ± 0.063 | 1.12 ± 0.12 | 1.01 ± 0.059 | 1.03 ± 0.038 | 1.27 ± 0.082 | 1.06 ± 0.11 | 1 (active)
COc1ccccc1C=C(C#N)c1nc(-c2cc3cc(Br)ccc3oc2=O)cs1 | 0.951 ± 0.08 | 0.962 ± 0.075 | 0.943 ± 0.089 | 0.972 ± 0.069 | 1.31 ± 0.18 | 1.58 ± 0.27 | 1.02 (active)
CC(C)Oc1ccc(Br)cc1C=C(C#N)c1nn(CCO)c(N)c1C#N | 1.33 ± 0.11 | 1.16 ± 0.066 | 1.11 ± 0.077 | 0.91 ± 0.027 | 1.2 ± 0.22 | 1.03 ± 0.18 | 1.01 (active)
COc1ccc2cc(CCC(C)=O)ccc2c1 | 1.23 ± 0.19 | 1.19 ± 0.56 | 1.06 ± 0.11 | 0.931 ± 0.03 | 1.18 ± 0.45 | 1.2 ± 0.098 | 0.95 (active)
Fc1ccc(CN2CCc3c([nH]c4ccccc34)C2)cc1 | 0.756 ± 0.07 | 0.707 ± 0.059 | 1.4 ± 0.12 | 0.64 ± 0.039 | 0.974 ± 0.091 | 2.77 ± 0.34 | 0.126 (inactive)
O=C(NCCN1CCN(c2ccc(F)cc2)CC1)c1ccno1 | 1.04 ± 0.1 | 0.965 ± 0.077 | 0.991 ± 0.026 | 0.982 ± 0.059 | 0.968 ± 0.072 | 0.929 ± 0.14 | 0.999 (active)
O=C(CSc1nc[nH]n1)NC(c1ccccc1)c1ccccc1 | 0.77 ± 0.077 | 0.86 ± 0.053 | 1.01 ± 0.088 | 0.51 ± 0.033 | 1.33 ± 0.096 | 1.62 ± 0.17 | 1.01 (active)
CCOc1ccc2nc(S(N)(=O)=O)sc2c1 | 0.804 ± 0.2 | 1.02 ± 0.051 | 0.985 ± 0.067 | 0.855 ± 0.029 | 0.897 ± 0.11 | 0.953 ± 0.2 | 1.01 (active)
CC(=O)c1cccc(NC(=O)CSc2nnc3c4ccccc4n(C)c3n2)c1 | 0.817 ± 0.063 | 0.835 ± 0.069 | 0.994 ± 0.091 | 0.904 ± 0.042 | 1.27 ± 0.11 | 1.41 ± 0.21 | 1.01 (active)
c1ccc2sc(SCCCCSc3nc4ccccc4s3)nc2c1 | 1.11 ± 0.087 | 1.02 ± 0.1 | 0.938 ± 0.035 | 0.953 ± 0.14 | 1.06 ± 0.1 | 0.977 ± 0.17 | 0.998 (active)
CCOc1ccccc1OCCOCCOc1ccc(Br)cc1Cl | 0.905 ± 0.051 | 0.9 ± 0.13 | 1.22 ± 0.044 | 0.876 ± 0.034 | 0.979 ± 0.088 | 1.02 ± 0.12 | 0.992 (active)
CC(C)(Oc1ccc(CCNC(=O)c2ccc(-c3ccc(Cl)cc3)o2)cc1)C(=O)O | 1.09 ± 0.087 | 1.03 ± 0.078 | 0.976 ± 0.062 | 0.942 ± 0.067 | 1.39 ± 0.22 | 1.08 ± 0.1 | 1.01 (active)
CCN1CCCC1CNC(=O)c1cc(S(=O)(=O)CC)c(N)cc1OC (centres undefined) | 1.69 ± 0.23 | 1.28 ± 0.32 | 1.23 ± 0.089 | 0.819 ± 0.032 | 0.957 ± 0.29 | 0.808 ± 0.12 | 0.994 (active)
CN(C)CC(c1ccc(O)cc1)C1(O)CCCCC1 (centres undefined) | 0.971 ± 0.16 | 1.07 ± 0.26 | 0.893 ± 0.054 | 0.897 ± 0.045 | 1.44 ± 0.32 | 1.17 ± 0.092 | 0.992 (active)
CS(=O)(=O)N(CC(=O)N1CCCCCC1)c1ccc(Cl)c(C(F)(F)F)c1 | 0.958 ± 0.11 | 1.21 ± 0.081 | 0.958 ± 0.036 | 0.974 ± 0.12 | 1.13 ± 0.15 | 1.15 ± 0.24 | 1 (active)
CC(=O)N1CCC(C(=O)N2CCOCC2CN(C)C)CC1.O=CO (centres undefined) | 0.979 ± 0.11 | 1.08 ± 0.17 | 0.924 ± 0.064 | 0.992 ± 0.08 | 1.13 ± 0.089 | 1.06 ± 0.082 | 0.992 (active)
COC(=O)c1c(NC(=O)C2CCCCC2)sc2c1CC(C)(C)NC2(C)C | 1.12 ± 0.095 | 1.24 ± 0.1 | 1.47 ± 0.16 | 0.764 ± 0.08 | 1.06 ± 0.1 | 1.82 ± 0.38 | 0.419 (inactive)
O=C(CN1CCCCC1)NN=Cc1ccccc1OCc1ccccc1 | 0.948 ± 0.08 | 1.01 ± 0.1 | 0.927 ± 0.04 | 0.99 ± 0.1 | 1.02 ± 0.082 | 1.14 ± 0.18 | 0.995 (active)
CCC(C)NC(=O)C(=O)Nc1cccc(C(F)(F)F)c1 (centres undefined) | 0.89 ± 0.093 | 1.05 ± 0.073 | 0.87 ± 0.052 | 1.04 ± 0.058 | 1.16 ± 0.18 | 0.959 ± 0.14 | 1.02 (active)
Clc1ccc(CN2CCN(c3ncnc4scc(-c5cccs5)c34)CC2)cc1 | 0.489 ± 0.028 | 1.28 ± 0.1 | 1.25 ± 0.074 | 1.16 ± 0.072 | 1.66 ± 0.12 | 1.51 ± 0.14 | 0.997 (active)
COc1ccc(-c2nc(CNC(=O)C3CCN(c4cc(C5CC5)ncn4)CC3)cs2)cc1 | 0.957 ± 0.066 | 1.4 ± 0.11 | 1.16 ± 0.05 | 1.05 ± 0.062 | 1.24 ± 0.14 | 1.29 ± 0.25 | 1 (active)
COc1ccc(-c2[nH]c(-c3cccc(OC)c3)nc2SCC(=O)NC2CCCC2)cc1 | 0.849 ± 0.074 | 1.13 ± 0.056 | 1.91 ± 0.15 | 0.438 ± 0.026 | 0.824 ± 0.044 | 1.85 ± 0.14 | 1 (active)
Cl.O[C@@H](c1cc(C(F)(F)F)nc2c(C(F)(F)F)cccc12)[C@H]1CCCCN1 | 0.671 ± 0.091 | 0.59 ± 0.044 | 1.05 ± 0.071 | 0.504 ± 0.066 | 1.04 ± 0.096 | 2.25 ± 0.17 | 0.137 (inactive)
COC(=O)C1=C(C)N(C)C(C)=C(C(=O)OC)C1c1ccc(-c2ccccc2)cc1 | 0.873 ± 0.069 | 0.943 ± 0.057 | 0.939 ± 0.06 | 0.989 ± 0.03 | 1.06 ± 0.16 | 0.905 ± 0.19 | 1 (active)
Cc1ccc(-n2ncnc2-c2ccccc2C)cc1Cl | 0.759 ± 0.064 | 0.787 ± 0.044 | 1.14 ± 0.11 | 0.777 ± 0.052 | 1.48 ± 0.12 | 1.65 ± 0.21 | 0.996 (active)
COc1ccc(CNCc2cccc3ccccc23)cc1OC | 0.482 ± 0.04 | 0.912 ± 0.094 | 0.966 ± 0.042 | 0.832 ± 0.15 | 1.06 ± 0.086 | 1.16 ± 0.21 | 0.997 (active)
